# Compound activity from PubChem.
# Sampled rows, rich in hits. Any-hit rate of the full collection: about 21%.
# Cycloheximide cs: affects cycloheximide protein synthesis inhibition readout, counter-screen; cell reporter, cycloheximide protein synthesis inhibition counterscreen; max response, %; 300,000 tested, 12% active; AID 2314; in the data active means max response mostly above about 13%, no sharp cut-off; inactive means mostly below about 14%; further: read at 38.3 µM for the half of the compounds with a filed dose; 0% is about no effect
# NS1 inh: blocks influenza NS1 protein function | 270,000 tested, 0.4% active | AID 2326 | Potency, µM (top dose mostly 46.1 µM), for the others: top-dose activity, positive = more growth; calls by dose curve; further: potency means the concentration at half of the fitted maximal effect; actives are rising curves; nearly all actives have a fitted effect of over 50% in size
#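 Growth recovery, yeast-based: influenza A NS1 expressed in S. cerevisiae causes slow growth, and suppressors are detected by OD600. The parent strain without NS1 is used as positive control.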
# Pf growth 48h: inhibits P. falciparum growth in the first generation, 48 h | P. falciparum luciferase growth in erythrocytes, 48 h | Potency, µM (series often up to 28.7 µM), for the others: top-dose activity change, negative = inhibition, actives largely listed as inhibitors | 310,000 tested, 5.9% active | AID 504832; further: potency means the concentration at half of the fitted maximal effect; on the % scale 0 is the no-effect control and ±100 the full control effect
#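 Parasite viability was followed by luminescence of a genomically integrated firefly luciferase. Cultures held 0.1% parasitemia at 2% hematocrit (final), incubated under 5% CO2 at 37 C.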
# FBPA Giardia inh: inhibitors of Giardia lamblia fructose-1,6-bisphosphate aldolase; purified Giardia FBPA; Potency, µM (top dose mostly 59.6 µM), for the others: at the highest dose activity, negative = inhibition, hits mostly inhibitors; 290,000 tested, 0.71% active; AID 2451; further: potency means the concentration at half of the fitted maximal effect; on the % scale 0 is the no-effect control and ±100 the full control effect; nearly all actives have a fitted effect of over 55% in size
# Target sequence (A8B2U2 whole entry, looked up): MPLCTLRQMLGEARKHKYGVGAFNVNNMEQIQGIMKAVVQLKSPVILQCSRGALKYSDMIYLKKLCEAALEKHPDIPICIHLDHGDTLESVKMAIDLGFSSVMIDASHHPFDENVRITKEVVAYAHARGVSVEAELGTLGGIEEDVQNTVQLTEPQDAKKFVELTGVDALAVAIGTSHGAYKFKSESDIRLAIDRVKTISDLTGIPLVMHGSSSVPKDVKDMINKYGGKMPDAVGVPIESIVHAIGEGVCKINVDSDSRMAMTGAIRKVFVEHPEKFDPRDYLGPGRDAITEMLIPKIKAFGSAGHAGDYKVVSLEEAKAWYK
#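 40 nM FBPA preincubated 10 min at RT with compound (up to 57.5 uM final), then substrate plus GAPDH/TPI/NAD/arsenate coupling and diaphorase/resazurin added. Fluorescence read after 20 min at RT, 525/598 nm.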
# Pf growth 96h: inhibits malaria parasite growth, 96 h. 320,000 tested, 6.9% active. P. falciparum luciferase reporter growth, 96 h. Potency, µM (series often up to 28.7 µM), for the others: at the highest dose activity change, negative = inhibition, usual class: inhibitors; further: potency means the concentration at half of the fitted maximal effect; on the % scale 0 is the no-effect control and ±100 the full control effect
#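 P. falciparum expressing integrated firefly luciferase, in erythrocytes at 2% hematocrit, 0.05% parasitemia, incubated with compounds 96 h at 37 C, 5% CO2. Growth inhibition read as loss of luminescence; two-generation exposure targets delayed-death apicoplast inhibitors.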
# Shiga inhibitor: inhibitors of Shiga toxin in Vero cells; Vero cells, Shiga toxin protein synthesis inhibition reporter; inhibition, % at 38.7 µM; 290,000 tested, 9.2% active; AID 2315; in the data active means inhibition mostly above about 28%, no sharp cut-off; inactive means mostly below about 43%; further: 0% is about no effect
# * hit, by the source's call; ? = inconclusive; / = no result given. Unless noted, the call rests on the fitted dose curve; in most records, active means well fitted curve in the direction sought with a large enough effect; inconclusive means small, poorly fitted or top-dose-only effect, or another doubt; inactive means no such curve, though single readings can be large; an effect the other way counts as inactive or inconclusive.
SMILES,Cycloheximide cs,NS1 inh,Pf growth 48h,FBPA Giardia inh,Pf growth 96h,Shiga inhibitor
CCOC(=O)CN1C(=O)S/C(=C\c2ccc(-c3ccc(C(=O)O)c(Cl)c3)o2)C1=O,1.6,2.4%,?,-3.2%,-17.6%,-4.2
COc1ccccc1Nc1ccc([N+](=O)[O-])cn1,20.8*,-3.7%,105.2%,-4.4%,41.8%,15.5
COc1ccc(F)cc1C(=O)C1CCCN(Cc2cnc(N3CCCC3)s2)C1 (stereo not given),1.0,1.2%,-1.6%,-11.3%,-5.3%,-5.6
CCOC(=O)c1c(-c2ccccc2)csc1NC(=O)C(C)NCc1ccco1 (stereo not given),-0.1,12.9%,?,-29.9%,13.1µM*,-16.9
Cc1nc(SCC(=O)NCc2ccco2)c2c(C)c(C)sc2n1,8.1,-12.5%,-2.2%,4.9%,/,-6.2
Cc1cccc(C)c1Nc1nnc(SCC(=O)NCc2ccco2)s1,0.6,8.4%,?,-4.0%,0.828µM*,16.2
CCC(C(=O)NC1CCCCC1)N(Cc1cccs1)C(=O)c1snc(C(N)=O)c1N (stereo not given),0.8,/,-3.7%,0.4%,?,25.1
Cc1cccc(NC(=O)Nc2ccccc2)n1,22.9*,-2.4%,71.5%,-3.2%,87.2%,43.0*
NC(N)=N[C@@H]1C(O)[C@H](N=C(N)N)[C@@H](O)C(O)[C@H]1O (stereo not given in full),/,-3.2%,/,/,/,/
COC(=O)c1ccc2nc(NC(=O)C3CC3)sc2c1,49.1*,-11.9%,90.0%,-6.7%,51.8%,155.2*
COC(=O)c1cc2sc(Cl)cc2n1CC(=O)N1CCCc2ccccc21,-2.9,-9.6%,10.4µM*,-3.8%,20.6%,-2.4
COc1ccc(C2(c3ccc(OC)cc3)NC(=O)N(CC(=O)NCC(C)c3ccccc3)C2=O)cc1 (stereo not given),/,/,11.7µM*,/,11.7µM*,/
COc1cc(C(=O)Nc2cccc(S(=O)(=O)N3CCCC3)c2)c([N+](=O)[O-])cc1OC,/,/,-12.1%,/,-16.5%,/
CC(=O)c1ccc(N/C=C/C(=O)c2ccc(Br)cc2)cc1,11.1*,8.0%,111.1%,7.5%,?,21.9*
CSc1ccccc1OCc1cc(C(=O)NCCC2CCCCO2)no1 (stereo not given),32.6*,5.5%,-7.1%,/,?,45.5*
COc1ccccc1NC(=O)COC(=O)c1cnccn1,12.1,6.9%,9.5%,4.5%,/,21.4
CCCCC(c1nnnn1CS(=O)(=O)c1ccc(C)cc1)N1CCN(C)CC1 (stereo not given),-7.2,4.0%,?,-17.9%,-4.0%,-23.8
O=C(NCC(=O)N1CCN(c2ccccc2O)CC1)c1ccccc1,43.8*,0.5%,-1.7%,-13.3%,0.2%,77.1*
O=C(c1ccco1)N1CCN(Cc2nc3ccccc3c(=O)n2-c2ccc(F)cc2)CC1,-1.5,2.3%,/,-9.7%,9.28µM*,-6.1
C=C(C)CSc1nnc([C@H](CCSC)NC(=O)OC(C)(C)C)o1,6.3,-7.4%,/,0.1%,10.4µM*,23.7
Cc1ccc(/C(O)=C2\C(=O)C(=O)N(Cc3cccnc3)C2c2ccccc2[N+](=O)[O-])cc1 (stereo not given),37.3*,13.6%,-10.6%,-15.5%,49.5%,83.3*
COCC1CCCN(C(=O)c2ccc3oc(CCCc4ccccc4)nc3c2)C1 (stereo not given),1.6,9.4%,?,/,?,12.5
c1ccc2nc(-c3nc4ccccc4[nH]3)ccc2c1,14.3*,-21.3%,29.8%,-17.3%,/,22.2
CN(c1ccc(C(=O)NCc2ccncc2)cc1)S(=O)(=O)c1ccc(Cl)cc1,-1.5,0.5%,22.8%,0.7%,0.0%,-9.4
COc1ccccc1-c1cnnc(N/N=C/c2ccc(-c3cccc(Br)c3)o2)n1,1.0,13.3%,9.4%,0.6%,?,3.3
SMILES,Cycloheximide cs,NS1 inh,Pf growth 48h,FBPA Giardia inh,Pf growth 96h,Shiga inhibitor
COc1ccc(C(c2nnnn2C(C)(C)C)N2CCN(C(=O)c3ccco3)CC2)cc1 (stereo not given),-6.0,-0.8%,-32.5%,/,-19.7%,-2.4
O=C(O)c1ccc(CSc2nc3ccccc3[nH]2)cc1,1.0,3.7%,-5.3%,-15.3%,?,-6.2
NC(=O)C1CCN(c2oc(/C=C/c3ccc(F)cc3)nc2S(=O)(=O)c2ccccc2)CC1,10.1,-14.5%,?,9.1%,0.4%,-5.6
O=C(CCN1C(=O)/C(=C/c2ccccc2Cl)SC1=S)N1CCCC1,7.0,-7.7%,?,6.8%,?,1.9
O=S(=O)(Nc1ccc(-c2nc3cccnc3s2)cc1)c1cc(F)ccc1F,36.7*,9.7%,40.6%,11.9%,51.5%,67.3*
O=C(CN1CCOCC1)c1ccc(Br)cc1,5.6,-38.0%,22.5%,-16.7%,63.8%,7.5
COc1ccccc1/C=C1\SC(=O)N(CCC(=O)NCCCn2ccnc2)C1=O,9.9,6.1%,-7.1%,/,?,20.3
COC(=O)c1ccccc1NC(=O)N1CCN(c2ccc(F)cc2)CC1,1.1,0.3%,-8.6%,-3.4%,4.15µM*,-20.3
COc1ccc(/C=N\NC(=O)c2ccccc2OC)cc1COc1ccccc1C,7.2,-5.1%,13.1µM*,1.7%,-6.6%,2.7
COc1ccc(-c2csc(NC(=O)c3ccc(OCC(=O)N4CCOCC4)c(OC)c3)n2)cc1OC,-1.4,5.5%,9.28µM*,1.2%,?,18.9
COC(=O)c1ccc(NC(=S)NNC(=O)CC(C)C)cc1,12.8,15.4%,6.7%,13.1%,12.6%,3.3
Cc1ccc(NC(=O)NCCCN2CCCC2=O)cc1C,10.6,0.6%,44.1%,5.9%,140.2%,33.3
COc1cc(OC)c(OC)cc1/C=N/Nc1nc2ccccc2[nH]1,-2.0,-3.7%,1.04µM*,1.0%,1.85µM*,-2.2
CCOC(=O)CN1C(=O)N(CC(=O)OCC)C(c2ccccc2)(c2ccccc2)C1=O,-7.7,-1.7%,2.8%,4.1%,?,-6.6
O=C(Nc1ccc(-c2nc3cc(Cl)ccc3c(=O)o2)cc1)c1ccco1,-1.2,8.3%,5.2%,6.1%,?,-2.7
Cc1ccccc1/C=N/Nc1ccnc2cc(Cl)ccc12,-1.7,-25.5%,0.828µM*,3.6%,0.828µM*,13.2
C#CCOCCOCCOCCNc1nc(N2CCOCC2)nc(N2CCN(C(=O)[C@H]([C@@H](C)CC)n3cc(CCCN=C(N)N)nn3)CC2)n1,-4.3,-11.5%,7.4%,4.1%,?,-10.8
Cc1ccc(C#CC[N+]2(CC#Cc3ccc(C)cc3)CCCCC2)cc1,-3.4,-0.4%,0.586µM*,-5.0%,?,12.1
Cc1cccc(-n2c(C)cc(C=C3C(=O)c4ccccc4C3=O)c2C)c1,20.7*,4.1%,-9.2%,?,10.6%,40.6
